# Hits are enriched below; roughly 12% of the tested compounds scored in any of these assays.
# Sm TGR inh = qHTS Assay for the Inhibitors of Schistosoma Mansoni Peroxiredoxins | Schistosoma mansoni thioredoxin glutathione reductase (TGR), Q962Y6 | purified TGR, DTNB reduction, TNB absorbance 405 nm | Potency, µM (series often up to 114 µM), for the others: at the top dose activity change, negative = inhibition, usual class: inhibitors | 360,000 tested, 3% active | AID 485364, 2010; also: % is scaled to controls: 0 for no effect and ±100 for the full control effect; nearly all actives have a fitted effect of over 60% in size
#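 Kinetic colorimetric format: TGR-catalysed, NADPH-driven DTNB reduction monitored via TNB absorbance. Enzyme dispensed at 20 nM; compound exposure 15 min at room temperature before reaction start.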
# Pf growth 48h = Primary qHTS for delayed death inhibitors of the malarial parasite plastid, 48 hour incubation. P. falciparum luciferase growth in erythrocytes, 48 h. Potency, µM (doses to about 28.7 µM), for the others: at the top dose activity change, negative = inhibition, most hits filed as inhibitors. 310,000 tested, 5.9% active. AID 504832, 2011; also: % is scaled to controls: 0 for no effect and ±100 for the full control effect
#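 Here the parasites carry a stable luciferase gene and grow inside erythrocytes in Albumax-based RPMI medium with compound for one erythrocytic cycle. Activity is scored as loss of luminescent signal.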
# SARS PLP yeast = qHTS of Yeast-based Assay for SARS-CoV PLP. 330,000 tested, 0.19% active. Potency, µM (highest dose often 32.9 µM), for the others: top-dose activity, positive = growth rescue, hits mostly activators. S. cerevisiae expressing SARS-CoV PLpro, growth rescue. AID 485353, 2010; calls by dose curve; also: 0% is about no effect; nearly all actives have a fitted effect of over 55% in size
# Pf growth 96h = Primary qHTS for delayed death inhibitors of the malarial parasite plastid, 96 hour incubation; AID 504834, 2011; P. falciparum luciferase reporter growth, 96 h; 320,000 tested, 6.9% active; Potency, µM (top dose mostly 28.7 µM), for the others: at the highest dose activity change, negative = inhibition, most hits filed as inhibitors; also: % is scaled to controls: 0 for no effect and ±100 for the full control effect
#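 Erythrocytes infected with luciferase-expressing P. falciparum were dispensed at 2% hematocrit and 0.05% parasitemia (final), then incubated with compounds 96 hours at 37 C in 5% CO2. Luminescence after detection reagent addition reported growth.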
# The depositor's hits bear a star; ? = inconclusive; . = not tested or not shown; [ ] = another dose, or the depositor's remark. Unless noted, calls follow the shape of the dose curve; as a rule, active = well fitted curve in the direction sought with a large enough effect; inconclusive = small, poorly fitted or top-dose-only effect, or another doubt; inactive = no such curve, though single readings can be large; an effect the other way counts as inactive or inconclusive. Potency is read from the fitted curve at half-maximal effect.
SMILES,Sm TGR inh,Pf growth 48h,SARS PLP yeast,Pf growth 96h
COc1ccccc1/C=C/CN1CCC(Oc2cc(C(=O)NC3CC3)ccc2OC)CC1,-32%,9.3µM*,3%,45%
O=C(COc1ccc(-c2ccccc2)cc1)N/N=C/c1cc(O)ccc1Br,-5%,-8%,-30%,8.3µM*
Cc1ccc2c(c1)C1CN(C)CCC1N2Sc1ccccc1[N+](=O)[O-] (configuration not stated),19%,?,-2%,10µM*
CCn1cc(C(=O)O)c(=O)c2cc(Br)ccc21,0%,2.6µM*,0%,.
NNC(=O)c1cc2c(s1)-c1cc(Cl)ccc1SC2,14%,9.3µM*,-1%,-4%
COc1ccc(-c2nc(C#N)c(NCc3ccccc3Cl)o2)cc1OC,15%,?,10%,0.59µM*
NCCCn1c(C(=O)c2cc(Cl)c(N)c(Cl)c2)c2ccc(C(F)(F)F)cc2[n+]1[O-],45µM*,6.6µM*,4%,?
CCCN1Cc2cccc(C(=O)Nc3ccc(CN4CCCC4)cc3)c2C1=O,0%,9.3µM*,-8%,.
Cc1cccc(-n2c(SCC(=O)c3ccccc3)nnc2-c2ccc(Br)cc2)c1,7%,.,.,.
O=C1CCC(C(=O)Nc2ccc(Cl)cc2)N1 (configuration not stated),-9%,2%,1%,5.2µM*
O=C(CNC(=O)c1ccc2c(c1)OCO2)N/N=C/c1cc(Br)ccc1O,6%,12%,0%,30%
COc1ccc(C(=O)Nc2ccccc2C(=O)N/N=C/c2ccccn2)cc1OC,-10%,4.1µM*,-5%,12µM*
Cc1ccc[n+](-c2nc([O-])sc2C=O)c1,-15%,6%,1%,-1%
COc1ccc2c(c1OC)C(=O)N1N=C(c3ccc(-c4ccccc4)cc3)CC21 (configuration not stated),-5%,?,-2%,?
COc1ccc(OCCn2c(=O)sc3ccccc32)cc1,.,51%,-2%,2.9µM*
CSc1ccccc1NC(=O)CN(C)C(=O)c1ccc(-n2cccn2)cc1,0%,1%,-7%,-7%
O=C(COC(=O)/C=C/c1ccc(F)cc1)NCc1ccc2c(c1)OCO2,.,.,-12%,.
CCNc1nc(NCC)n2c(SCC(=O)N(CC)C3CCCCC3)nnc2n1,-10%,?,6%,7.4µM*
Cc1ccc(OCC(=O)OCc2cc(=O)n3c(C)csc3n2)cc1,1%,.,.,.
CCN(CC)c1ccc(/C=N/NC(=O)OC)c(O)c1,9%,.,-23%,-14%
O=C(Nc1cccc(S(=O)(=O)N2CCCCC2)c1)c1cc(=O)[nH]c2ccccc12,.,.,2%,.
Cc1ccc(CN2CCNC(=O)C2CC(=O)N(C)Cc2cnccn2)cc1 (configuration not stated),?,28%,5%,13µM*
CC(=O)c1cc(C(=O)Nc2cccc(C)c2)c2ccccn12,10%,.,.,.
O=[N+]([O-])c1ccc(N2CCN(S(=O)(=O)c3ccccc3)CC2)cc1NCc1cccnc1,5%,9.3µM*,0%,-1%
Cc1ccc(CN2C(=O)N/C(=C\c3cccn3-c3cccc(C(=O)O)c3)C2=O)cc1,35µM*,44%[5.75 µM],0%,9%
SMILES,Sm TGR inh,Pf growth 48h,SARS PLP yeast,Pf growth 96h
Cn1c(SCC(=O)Nc2nc3ccccc3s2)ncc(C(=O)Nc2ccc(Cl)cc2)c1=O,12%,.,.,.
COC(=O)c1cc(O)cc(OC)c1C(=O)c1c(O)cc(C)cc1O,-30%,?,1%,5.2µM*
CCn1c(SCC(=O)NC(C)C)nnc1-c1cccs1,-16%,8%,-7%,.
c1ccc(Nc2nc(N3CCCCC3)nc(N3CCNCC3)n2)cc1,1%,?,0%,?
O=C(COC(=O)C1CC(O)CN1S(=O)(=O)c1ccc(Cl)cc1)c1ccccc1 (configuration not stated),-14%,14%,-11%,49%
COC(=O)c1c(NC(=O)COc2cc(C)c(Cl)c(C)c2)sc2c1CCCC2,0%,.,.,.
O=C(NCC(=O)N(c1ccc(F)cc1)C(C(=O)NC1CCCC1)c1cccnc1)c1ccco1 (configuration not stated),12%,8%,1%,?
Cc1c(Cl)cccc1N1C(=O)CC(NNC(=O)c2ccc3c(c2)OCO3)C1=O (configuration not stated),.,.,0%,.
CCN1C(=O)[C@@H]2[C@@H](c3ccc(-c4ccc(C(C)=O)cc4)cc3)N3CCCC[C@@]3(C(=O)OC)[C@@H]2C1=O,?,10µM*,-1%,12µM*
O=C(O)CCc1ccc(-c2cccs2)n1Cc1ccco1,?,-6%,-3%,-5%
O=C(CSc1nc2ccccc2n1Cc1ccccc1Cl)N/N=C/c1ccccc1C(=O)O,4%,?,-1%,5.2µM*
Cc1ccc(Cn2cnc3sc4c(c3c2=O)CCC4)c(C)c1,-2%,?,0%,1.9µM*
CC(=O)Nc1cc(C(F)(F)F)ccc1N1CCOCC1,0%,11%,.,.
Cc1cc(C)cc(-n2c(SCC(=O)NCc3ccc4c(c3)OCO4)nc3ccccc3c2=O)c1,2%,?,4%,?
CCc1cccc2c(-c3ccccc3)nc(SCC(=O)Nc3ccccc3)nc12,10%,.,.,.
COCCCn1c(SCC(=O)Nc2ccc(NC(=O)c3ccco3)c(OC)c2)nc2ccccc2c1=O,40µM*,?,1%,-19%
O=C(c1cc2c(s1)-c1ccccc1S(=O)(=O)C2)N1CCCC1,-2%,60%,-19%,51%
CCOC(=O)C1CCN(C(=O)CSc2n[nH]c(-c3ccccc3Cl)n2)CC1,1%,.,.,.
CC(C)CC(=O)Nc1ccc(C(=O)CN2CCC(C)CC2)cc1,20µM*,36%,-2%,3%
Clc1ccc(-c2ccc(CN3CCCCC3)o2)cc1,?,-11%,-2%,?
COc1cccc(N2CCN(C(=O)c3ccc(CS(=O)c4ccc(C)cc4)o3)CC2)c1 (configuration not stated),?,-10%,-2%,?
CCc1cc2c(cc3c(=O)n(CC(=O)N4CCCCC4)ncn32)s1,10%,.,.,.
O=C(NC1=C(Nc2ccc(Cl)cc2)C(=O)c2ccccc2C1=O)c1ccccc1,6.3µM*,0.13µM*,10%,0.1µM*
c1ccc2c(c1)-c1cccc3c1c-2cc1ccccc13,-6%,78%,0%,-5%

# Screening results: PubChem BioAssay, National Center for Advancing Translational Sciences (NCATS)
